Source: PubChem BioAssay AID618 (Sanford-Burnham Center for Chemical Genomics, 2007)
Out of some 87,000 compounds screened, about 540 (0.62%) were called active. This is one part of a sample in which actives are shown more often than they occur. How the calls were made is not given here. Entries with a potency or affinity are not part of this list.

Test: inhibitors of MT1-MMP promoter transcription, cell-based, luciferase reporter, luminescence (AID 618);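 further: actives suppress MT1-MMP promoter-driven transcription so potencies describe inhibitors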
Settings: MT1-MMP promoter luciferase reporter cells

SMILES | outcome
COc1cc(C2C(C#N)=C(C)NC3=C2C(=O)c2ccccc23)cc(OC)c1OC (configuration not stated) | active
Cc1ccc2c(c1)CCCN2C(=O)C1CCCO1 (configuration not stated) | inactive
CCOc1ccccc1CNC(=O)C1CCCN(c2nc3ccccc3o2)C1 (configuration not stated) | inactive
COC(=O)/C=c1/sc2nc3ccccc3n2c1=O | inactive
COC(=O)CCn1nnc(-c2ccc(C)cc2)n1 | inactive
CCN(CCCNC(=O)CN1C(=O)COc2ccccc21)c1ccccc1 | inactive
Cc1cccc(NC(=O)CSCc2c(C)noc2C)c1C | inactive
CC(=O)n1nc(-c2ccccc2)nc1NCc1ccc(F)cc1 | inactive
Nc1nc(Nc2cccc(F)c2)nc2ccccc12 | inactive
O=[N+]([O-])/C(C(Cl)=C(Cl)Cl)=C(\Nc1ccc(F)cc1)n1cncn1 | inactive
CCOC(=O)C1C(=O)NC(N2CCN(Cc3ccccc3)CC2)=NC1c1ccccc1 (configuration not stated) | inactive
Cc1cc(C)n(-c2ccc3cccc(NS(C)(=O)=O)c3n2)n1 | inactive
CCOC(=O)c1sc2nc(-c3ccco3)c3c(c2c1N)CC(C)(C)OC3 | inactive
COC(=O)Nc1nc2ccc(C(=O)c3ccccc3)cc2[nH]1 | inactive
COc1ccc(Cl)cc1S(=O)(=O)N1CCN(C(=O)c2cc(OC)c(OC)c(OC)c2)CC1 | inactive
CSc1cc(-c2ccccc2)n(Cc2ccc(Cl)cc2Cl)c(=O)c1C#N | inactive
Nc1nc(Nc2ccccc2)nc2ccccc12 | active
Cc1nnc(SCCn2c(N3CCN(C)CC3)nc3c2c(=O)n(C)c(=O)n3C)s1 | inactive
Cc1ncc(S(=O)(=O)c2ccc(Cl)cc2)c(-c2ccccc2)n1 | inactive
Cc1cc2c(c(=O)n1Cc1ccccn1)C(C(C)C)C(C#N)=C(N)O2 (configuration not stated) | inactive
CCOc1ccccc1OCC(=O)OCC(=O)Nc1ncc(Cl)cc1Cl | inactive

SMILES | outcome
Cc1ccc(O)c(C(=O)CC(=O)c2cccc(F)c2)c1 | inactive
COC(=O)[C@@]1(Cc2ccc(OC)cc2)[C@H]2c3cc(C(=O)N4CCCC4)n(CCF)c3C[C@H]2CN1C(=O)c1ccccc1 | inactive
Cc1ccc(C(=O)c2c(C)oc3c2C(=O)C(=O)c2ccccc2-3)cc1 | inactive
Cc1ccc(NC2=NCCC2)cc1Cl | inactive
COc1ccc(C(=O)Nc2ccccn2)cc1 | inactive
CCOC(=O)CSC1=C(C#N)C(c2ccc(C)s2)CC(=O)N1 (configuration not stated) | active
c1ccc(-c2noc(C3CCCCC3)n2)nc1 | inactive
CC1=CC(C)(C)Nc2ccc(OC(=O)c3cccnc3)cc21 | inactive
O=C(OCn1ncc(Br)c(Br)c1=O)c1c(F)cccc1F | active
Cc1cc(C(=O)NCCCN2CCN(C3CCCCC3)CC2)n(-c2ccccc2)n1 | inactive
COc1ccccc1C(=O)Nc1ccc2c(c1)OCCO2 | inactive
Cc1ccc(Nc2cc(C)nn2-c2nc(C)cc(=O)[nH]2)cc1 | active
Cc1ccc(C(=O)/C=C/Nc2ccccn2)cc1 | active
S=C(Nc1ccccn1)c1ccccn1 | inactive
O=C(Nc1nncs1)C1COc2ccccc2O1 (configuration not stated) | inactive
O=C(c1ccco1)N1c2ccccc2Sc2ccccc21 | inactive
CN(C(=O)c1ccco1)c1nc(CC(=O)Nc2ccccc2)cs1 | inactive
CCC(=O)c1ccc(OCC(O)CN2CCN(C(c3ccccc3)c3ccccc3)CC2)cc1 (configuration not stated) | inactive
COc1ccc2c(c1)C(C)=CC(C)(C)N2C(=O)CN1C(=O)CCC1=O | inactive
Cc1nc(CC(=O)c2c(C)cc(O)cc2O)cs1 | inactive
CCN(CC)C(=O)CSc1nnc(-c2ccccn2)n1-c1ccc(C)c(C)c1 | inactive

SMILES | outcome
CCOC(=O)c1c(N)sc(C(=O)Nc2ccc3c(c2)OCO3)c1C | active
NC(=O)C1(N2CCCCC2)CCN(c2nc(-c3ccccc3)cs2)CC1 | inactive
CCN1C(c2ccc(F)cc2)=CS/C1=C(\C#N)c1nnc2n1-c1ccccc1SC2 | inactive
CCOC(=O)c1cnc(C(C)(C)C)[nH]c1=O | inactive
Cc1ccc(C(=O)Nc2ccc(CC(=O)O)cc2)o1 | inactive
COc1cc2c(cc1OC)C1C/C(=N\O)C(CC(C)C)CN1CC2 (configuration not stated) | inactive
COc1ccc(-c2cc3nc4n(c(=O)c3s2)CCOC4)cc1 | inactive
CCSc1nnc(-c2ccc(S(=O)(=O)N3CCOCC3)cc2)n1CC1CCCO1 (configuration not stated) | inactive
Cc1c(C(=O)OCC2CCCO2)[nH]c2c1C(=O)CC(c1ccc(N(C)C)cc1)C2 (configuration not stated) | inactive
CCOC(=O)c1n[nH]c2ccccc12 | inactive
O=C1CC(C(=O)Nc2cccc3ccccc23)C2(CCCC2)O1 (configuration not stated) | inactive
O=C1CC(c2c[nH]c3ccccc23)C(=O)N1 (configuration not stated) | inactive
O=C(O)c1ccc(COc2ccc(Cl)cc2)o1 | inactive
Cc1cc2nc(-c3ccc(NC(=O)C(C)C)cc3)oc2cc1C | inactive
O=C(O)C1=C(C(=O)N2CCN(C(=O)c3ccco3)CC2)CCCC1 | inactive
CC(=O)N(/N=C1\Sc2ccccc2C1=O)c1ccccc1C | inactive
COC(=O)c1ccccc1NC(=O)CN1CCC(NC(=O)c2ccccc2C)CC1 | inactive
Cc1cc(C)n(CCO)c(=O)n1 | inactive
COc1ccc(-c2nnc3n2N=C(c2ccccc2)CS3)cc1OC | inactive
Cc1ccc(C)c(N2CCN(C(=O)c3ccc(CS(=O)(=O)c4ccccc4C)o3)CC2)c1 | inactive
